Values joined by “and” are separate entries in the source; they are usually repeats but may differ in a detail not shown here. Equal entries are not always repeated. Results filed as inconclusive are left out. Active and inactive are the calls of the source. The call rests on the fitted dose curve; in most records, active means well fitted curve in the direction sought with a large enough effect; inconclusive means small, poorly fitted or top-dose-only effect, or another doubt; inactive means no such curve, though single readings can be large; an effect the other way counts as inactive or inconclusive.
Tests used:
[1] = Quantitative highthroughput screen to assess conditional lethalithy of NOMO1 cells grown in RPMI1640 with dialyzed fetal bovine serum (RPMI+ds) (AID 1963877); further: nearly all actives have a fitted effect of over 30% in size; further: potency means the concentration at half of the fitted maximal effect;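 on viability: series mostly up to about 46 µM; 100% = DMSO control wells and 0% = empty wells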
Procedure, shortened: (§1)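 Each medium arm—HPLM with 10% dialyzed FBS, or RPMI1640 with 5 mM glucose and 10% untreated or dialyzed FBS—was screened against an 11-point, 3-fold compound titration for 48 h at 37 °C, with CellTiter-Glo luminescence as endpoint.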

[2] = Quantitative highthroughput screen to assess conditional lethalithy of NOMO1 cells grown in Human Plasma-Like Medium with dialyzed fetal bovine serum (HPLM+ds) (AID 1963878); further: nearly all actives have a fitted effect of over 35% in size; further: potency means the concentration at half of the fitted maximal effect;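 on viability: 100% = DMSO wells and 0% = empty wells on each plate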
Procedure, shortened: as §1

[3] = Quantitative highthroughput screen to assess conditional lethalithy of P12 Ichikawa cells grown in Human Plasma-Like Medium with dialyzed fetal bovine serum (HPLM+ds) (AID 1963879); conditions: Potency: viability; further: nearly all actives have a fitted effect of over 35% in size; further: potency means the concentration at half of the fitted maximal effect; on viability: series mostly up to about 46 µM
Procedure, shortened: as §1

[4] = Quantitative highthroughput screen to assess conditional lethalithy of P12 Ichikawa cells grown in RPMI1640 with dialyzed fetal bovine serum (RPMI+ds) (AID 1963880); conditions: Potency: P12-Ichikawa viability; further: nearly all actives have a fitted effect of over 35% in size; further: potency means the concentration at half of the fitted maximal effect;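 on viability: 100% = DMSO wells and 0% = empty wells on each plate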
Procedure, shortened: as §1

[5] = Quantitative highthroughput screen to assess conditional lethalithy of P12 Ichikawa cells grown in RPMI1640 with untreated serum (RPMI+s) (AID 1963881); conditions: Potency: viability; further: nearly all actives have a fitted effect of over 35% in size; further: potency means the concentration at half of the fitted maximal effect;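 on viability: series mostly up to about 46 µM; 100% = DMSO wells and 0% = empty wells without cells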
Procedure, shortened: as §1

[6] = Quantitative highthroughput screen to assess conditional lethalithy of SEM cells grown in Human Plasma-Like Medium with dialyzed fetal bovine serum (HPLM+ds) (AID 1963882); further: nearly all actives have a fitted effect of over 35% in size; further: potency means the concentration at half of the fitted maximal effect; on viability: series mostly up to about 46 µM
Procedure, shortened: as §1

[7] = Quantitative highthroughput screen to assess conditional lethalithy of SEM cells grown in RPMI1640 with unreated serum (RPMI+s) (AID 1963883); further: nearly all actives have a fitted effect of over 35% in size; further: potency means the concentration at half of the fitted maximal effect;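 on viability: 100% = DMSO wells and 0% = empty wells without cells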
Procedure, shortened: as §1

[8] = Quantitative highthroughput screen to assess conditional lethalithy of SEM cells grown in RPMI1640 with dialyzed fetal bovine serum (RPMI+ds) (AID 1963884); further: nearly all actives have a fitted effect of over 35% in size; further: potency means the concentration at half of the fitted maximal effect;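 on viability: series mostly up to about 46 µM; 100% = DMSO control wells and 0% = empty wells without cells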
Procedure, shortened: as §1

[9] = Cellular viability qHTS for adrenocortical cancer (ACC) cell line NCI-H295R (AID 1963990); further: nearly all actives have a fitted effect of over 60% in size; further: potency means the concentration at half of the fitted maximal effect
Procedure, shortened: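 Viability of NCI-H295R after 48 h of treatment (final up to 46 uM) measured through cellular ATP luminescence.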

[10] = Cellular viability qHTS for adrenocortical cancer (ACC) cell line SW-13 (AID 1963989); conditions: SW-13 ACC cells viability, CellTiter-Glo, 48 h; activity (max response): active compounds read low;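 further: cells grown in serum-free medium with ITS supplement; on the % scale 0 is the no-effect control and ±100 the full control effect; nearly all actives have a fitted effect of over 65% in size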
Procedure, shortened: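 Here, serum-free SW-13 cultures were dosed up to 46 uM. Following 48 h, ATP-dependent luminescence (CellTiter-Glo) reported viable cells, and logistic modeling produced IC50 values.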

Cc1cc(O)c2c(c1)C(=O)c1cc(O)cc(O)c1C2=O
inactive: Potency [1] | Potency [2] | Potency [3] | Potency [4] | Potency [5] | Potency [6] | Potency [7] | Potency [8] | Potency [9]

O=C(Cc1cccc(OC(F)(F)F)c1)Nc1ccc(CCCCc2nnc(NC(=O)Cc3ccccn3)s2)nn1
active: Potency [6] 0.0524 µM
inactive: Potency [2] | Potency [3] | activity (max response) [10] 11.1% | Potency [9]

CC(C)(C)OC(=O)N[C@H]1CCCCCC=C[C@@H]2C[C@@]2(C(=O)NS(=O)(=O)C2CC2)NC(=O)[C@@H]2C[C@@H](OC(=O)N3Cc4cccc(F)c4C3)CN2C1=O
inactive: Potency [1] | Potency [2] | Potency [4] | Potency [5] | Potency [6] | Potency [7] | Potency [8] | activity (max response) [10] 8.79% | Potency [9]

OCc1ccccc1O[C@@H]1O[C@H](CO)[C@H](O)[C@H](O)[C@H]1O
active: Potency [1] 13.2 µM | Potency [2] 7.43 µM | Potency [4] 16.6 µM

O=c1cc(-c2ccc(O)cc2)oc2cc(O)cc(O)c12
inactive: Potency [3] | Potency [4] | Potency [5] | Potency [6] | Potency [7] | activity (max response) [10] -18.3% | Potency [9]
active: Potency [1] 18.7 µM

O=c1[nH]c(=O)n([C@H]2C[C@@H](O)[C@@H](CO)O2)cc1I
inactive: Potency [1] | Potency [4]
active: Potency [2] 11.8 µM

Cn1ccc2cc3c(cc21)CCN3C(=O)Nc1cccnc1
inactive: Potency [1] | Potency [2] | activity (max response) [10] -12.5% and 11.5% | Potency [9]

O=C(Nc1cc(Cl)cc2c1[nH]c1cnccc12)c1cccnc1
inactive: Potency [1] | Potency [2] | Potency [4] | Potency [6] | activity (max response) [10] 7.23% | Potency [9]

C[C@@H]1[C@H](C)CC[C@]2(C(=O)O)CC[C@]3(C)C(=CC[C@@H]4[C@@]5(C)CC[C@H](O)C(C)(C)[C@H]5CC[C@]43C)[C@@H]12
inactive: Potency [1] | Potency [5] | Potency [6] | Potency [8]

CN(C)CCOc1cc(-c2cn[nH]c2)ccc1NC(=O)C1COc2ccccc2O1 (stereo not drawn)
inactive: Potency [3] | Potency [4]
active: Potency [1] 6.62 µM | Potency [9] 17.8 µM

COCCCCC(=NOCCN)c1ccc(C(F)(F)F)cc1
inactive: Potency [3]
active: Potency [2] 18.7 µM

C[C@@H]1C[C@H]2[C@@H]3CCC4=CC(=O)C=C[C@]4(C)[C@@]3(F)[C@@H](O)C[C@]2(C)[C@@]1(O)C(=O)CO
inactive: Potency [1] | activity (max response) [10] 6.21% and 9.17% | Potency [9]

CC[C@]1(O)C[C@H]2CN(CCC3=c4ccccc4=N[C]3[C@@](C(=O)OC)(c3cc4c(cc3OC)N(C)[C@H]3[C@@](O)(C(N)=O)[C@H](O)[C@]5(CC)C=CCN6CC[C@]43[C@@H]65)C2)C1
active: Potency [2] 0.0148 µM | Potency [3] 0.0833 µM | Potency [5] 0.0662 µM | Potency [6] 0.118 µM | Potency [7] 0.059 µM | Potency [8] 0.118 µM

CC(C)N(C[C@H]1O[C@@H](n2cnc3c(N)ncnc32)[C@H](O)[C@@H]1O)C1CC(CCc2nc3ccc(C(C)(C)C)cc3[nH]2)C1 (stereo partly drawn)
inactive: activity (max response) [10] 7.65% | Potency [9]
active: Potency [2] 5.88 µM | Potency [3] 1.05 µM | Potency [4] 3.71 µM | Potency [8] 11.7 µM

CC(=O)N[C@H]1[C@@H]([C@H](O)[C@H](O)CO)OC(C(=O)O)=C[C@@H]1N=C(N)N
inactive: Potency [1] | Potency [3] | Potency [6]

O=C(Nc1ccccc1)Nc1ccc(-c2ccc(C(=O)[C@H]3CCC[C@H]3C(=O)O)cc2)cc1
inactive: Potency [3] | Potency [5] | Potency [6] | Potency [7] | Potency [8]
active: Potency [1] 6.62 µM

COc1cc2c(Nc3ccc(Cl)c(Cl)c3F)ncnc2cc1OCC1C[C@@H]2CN(C)C[C@H]2C1
active: Potency [2] 4.18 µM | Potency [3] 11.8 µM | Potency [4] 16.6 µM | Potency [5] 13.2 µM | Potency [6] 10.5 µM | Potency [7] 2.64 µM | Potency [8] 11.8 µM

CNC(=O)c1ccc(N2C(=S)N(c3cnc(C#N)c(C(F)(F)F)c3)C(=O)C23CCC3)cc1F
active: Potency [1] 2.35 µM
inactive: Potency [3] | Potency [4] | Potency [5] | Potency [6] | Potency [7] | Potency [8] | activity (max response) [10] 4.43%

CC(C)CN(C[C@@H](O)[C@H](Cc1ccccc1)NC(=O)O[C@H]1CO[C@H]2OCC[C@H]21)S(=O)(=O)c1ccc(N)cc1
inactive: Potency [1] | Potency [2]
active: Potency [6] 3.72 µM

CC(=O)Nc1sc2c(c1-c1nc3ccccc3s1)CNC2
inactive: Potency [2] | Potency [3]
active: Potency [5] 16.6 µM | Potency [6] 18.7 µM | Potency [8] 18.7 µM

CCOC(=O)[C@H](CCc1ccccc1)N[C@@H](C)C(=O)N1[C@@H](C(=O)O)C[C@H]2CCC[C@@H]21
active: Potency [1] 23.5 µM | Potency [2] 23.5 µM | Potency [7] 20.9 µM

Cc1ccc([C@@H]2O[C@H](CO)[C@@H](O)[C@H](O)[C@@H]2O)cc1Cc1ccc(-c2ccc(F)cc2)s1
inactive: Potency [1] | Potency [6]

CC(=O)NCC(=O)N1[C@H]2CC[C@H]1c1cc(Nc3ncc(C(F)(F)F)c(NC4CCC4)n3)ccc12
active: Potency [2] 0.296 µM | Potency [3] 0.132 µM | Potency [5] 0.132 µM | Potency [6] 0.118 µM | Potency [7] 0.105 µM | Potency [8] 0.105 µM

CC(O)=C(C#N)C(=O)Nc1ccc(C(F)(F)F)cc1
inactive: Potency [1] | Potency [3] | Potency [5]

Source: PubChem BioAssay (NCATS)
